About 620 (0.17%) of roughly 360,000 compounds were called active. This is one part of a sample in which actives are shown more often than they occur.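 The calls were made as follows: active = inhibition above a per-campaign cutoff, the mean of all compounds plus 3 SD (cut at about 60% in these data); inactive = the rest.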

Chain of Nuclear receptor coactivator 3 (Homo sapiens) (Q9Y6Q9 whole entry, looked up, the tested form may be a part): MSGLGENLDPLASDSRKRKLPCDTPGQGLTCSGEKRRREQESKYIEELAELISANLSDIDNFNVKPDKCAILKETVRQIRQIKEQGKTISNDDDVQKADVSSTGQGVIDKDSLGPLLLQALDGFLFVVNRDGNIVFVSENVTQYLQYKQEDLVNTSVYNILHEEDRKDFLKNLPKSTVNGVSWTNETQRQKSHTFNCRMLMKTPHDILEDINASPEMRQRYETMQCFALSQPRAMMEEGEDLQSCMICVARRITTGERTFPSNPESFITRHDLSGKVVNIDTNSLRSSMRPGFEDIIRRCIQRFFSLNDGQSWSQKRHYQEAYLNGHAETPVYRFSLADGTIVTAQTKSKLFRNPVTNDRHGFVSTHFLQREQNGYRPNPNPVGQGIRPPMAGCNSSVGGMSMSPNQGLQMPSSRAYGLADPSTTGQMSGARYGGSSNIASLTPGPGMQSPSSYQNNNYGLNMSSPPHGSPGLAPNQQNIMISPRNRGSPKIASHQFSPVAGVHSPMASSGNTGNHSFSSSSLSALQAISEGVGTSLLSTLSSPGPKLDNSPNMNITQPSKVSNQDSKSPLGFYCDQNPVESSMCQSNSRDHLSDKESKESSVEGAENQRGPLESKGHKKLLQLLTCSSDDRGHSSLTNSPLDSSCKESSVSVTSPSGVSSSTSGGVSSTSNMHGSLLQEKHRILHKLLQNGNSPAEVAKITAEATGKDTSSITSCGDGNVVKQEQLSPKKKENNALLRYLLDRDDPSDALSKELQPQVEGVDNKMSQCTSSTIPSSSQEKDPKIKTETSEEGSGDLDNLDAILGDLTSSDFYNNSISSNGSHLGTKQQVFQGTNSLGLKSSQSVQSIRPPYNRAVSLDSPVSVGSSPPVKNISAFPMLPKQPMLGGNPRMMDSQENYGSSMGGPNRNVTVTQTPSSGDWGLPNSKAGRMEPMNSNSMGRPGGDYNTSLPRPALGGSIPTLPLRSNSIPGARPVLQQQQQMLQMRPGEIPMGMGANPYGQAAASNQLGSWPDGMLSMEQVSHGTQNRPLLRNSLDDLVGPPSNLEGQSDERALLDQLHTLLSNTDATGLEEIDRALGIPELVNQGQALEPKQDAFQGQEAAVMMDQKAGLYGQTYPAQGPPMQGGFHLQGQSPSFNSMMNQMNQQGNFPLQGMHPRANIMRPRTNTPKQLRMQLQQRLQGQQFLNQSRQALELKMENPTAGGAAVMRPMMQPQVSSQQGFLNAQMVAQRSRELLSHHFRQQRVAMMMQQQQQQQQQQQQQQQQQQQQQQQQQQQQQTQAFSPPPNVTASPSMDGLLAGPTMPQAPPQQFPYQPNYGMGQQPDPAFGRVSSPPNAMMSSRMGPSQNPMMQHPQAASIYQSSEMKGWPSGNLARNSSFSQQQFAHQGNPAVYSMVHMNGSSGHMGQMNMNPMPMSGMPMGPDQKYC

This assay has as its target Nuclear receptor coactivator 3 (Homo sapiens) (UniProt Q9Y6Q9). The assay is described as follows: NCOA3 GAL4-fusion reporter inhibition – cell-based, luminescence, primary screen (AID 588352).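 Also: 0% = DMSO-treated cells and 100% = gossypol-treated cells at 36 µM; higher means less SRC3-driven luciferase light from the GAL4 reporter.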 The note with it: HEK293 GAL4-SRC3 luciferase reporter, at 3.6 µM, hits give high values.
In the case of `CCCCCN(C(=O)NC(=O)Nc1cccc(C)c1C)S(C)(=O)=O`, the inhibition is -2.15% (inactive). On to `O=C(NCC1(N2CCCCC2)CCCCC1)c1ccc(NS(=O)(=O)c2ccc(F)cc2)cc1`, for which the inhibition was -2.32% (inactive). With `COc1cc(OC)cc(-c2c(-c3ccc(F)cc3)c3cc(-c4ccc5cc[nH]c5c4)ccc3n2C)c1`, the inhibition was 7.21% (inactive).

Turning to `OCCCNc1nccc(-c2cc(Nc3cccc(Cl)c3)ncn2)n1`, the inhibition is 90.9% (active). Next, `O=C(N/N=C/c1cccc([N+](=O)[O-])c1)C1CC(=O)N(c2ccc(Br)cc2)C1` (stereo unspecified): -0.6% (inactive).

For the compound `CN(CC(=O)Nc1c(Cl)cccc1Cl)C(=O)CC1OC(=O)c2ccccc21` (stereo unspecified), the inhibition is 12.4% (inactive). For `CC(CO)N1CCS(=O)(=O)CC1` (stereo unspecified), the inhibition is 19.6% (inactive).

`COc1ccc(-c2nc(N)ncc2-c2ccc(Cl)cc2)c(O)c1`: the inhibition was 1.54% (inactive). Consider `CC(NC(=O)CCCC1CCCCC1)c1ccc(S(N)(=O)=O)cc1` (stereo unspecified), for which the inhibition was 4.7% (inactive). The same measure for `Nc1cccc2c1C(=O)N(Cc1nnc(-c3ccccc3Br)o1)C2=O`: 7.44% (inactive); for `COc1cc(NC(=S)N2CCCC(C)C2)cc(OC)c1OC` (stereo unspecified): 8.3% (inactive); for `CCn1c(/C=N/NC(=O)c2ccc(OC)cc2)nc2ccccc21`: 15.7% (inactive).

`O=C1c2ccncc2C(=O)N1C1CCCCC1`: the inhibition was -19.6% (inactive).

For `CN(C)S(=O)(=O)c1ccc(Oc2ccc(S(=O)(=O)N(C)C)cc2)cc1`, the inhibition was 25.9% (inactive). In the case of `Cc1ccc(OCCNC(=O)c2cccc(S(=O)(=O)N3CCN(Cc4ccccc4)CC3)c2)cc1`, the inhibition was 0.45% (inactive).

For `CC(=O)c1c(C)c[nH]c1C`, the inhibition is 11% (inactive).

With `Cc1ccc(S(=O)(=O)Nc2ccccc2CNc2c(C)n(C)n(-c3ccccc3)c2=O)cc1`, the inhibition was 22.2% (inactive).

Turning to `Cc1nc2nc(COc3ccccc3)[nH]n2c(=O)c1Cc1ccccc1`, the inhibition is -32.6% (inactive). For the compound `CC1(C)NC(=O)N(CC(=O)Nc2cc(C(F)(F)F)cc(C(F)(F)F)c2)C1=O`, the inhibition was 22.2% (inactive). With `O=C(CN1C(=O)c2ccccc2S1(=O)=O)N1CCc2ccccc21`, the inhibition was 78.1% (active). Regarding `Cc1ccc(OC(=O)c2ccccc2C(=O)OCC(F)(F)C(F)F)cc1`, the inhibition was 12% (inactive).

With `Cc1c(C(=O)c2cccc([N+](=O)[O-])c2)c2ccccn2c1CCC#N`, the inhibition is 26.8% (inactive). On to `O=C(Cc1ccc(S(=O)(=O)N2CCOCC2)s1)Nc1ccc(Br)c(C(F)(F)F)c1`, for which the inhibition is 4.75% (inactive).

For the compound `O=C(CSc1nnc(-c2ccc([N+](=O)[O-])cc2)o1)Nc1ccccn1`, the inhibition is -82% (inactive). Consider `O=S(=O)(Nc1n[nH]c(C(F)(F)F)n1)c1ccccc1`, for which the inhibition was 6.01% (inactive). With `C/C(=C\c1ccccc1)C1NC(=O)c2c(sc3c2CCCC3)N1` (stereo unspecified), the inhibition is 21.8% (inactive). Consider `COc1cccc2cc(C(=O)NCc3ccc(C)cc3)c(=N)oc12`, for which the inhibition was 14.3% (inactive). The same measure for `CC(=O)Nc1ccc(-c2ccnc3c2CC(C(=O)NC(C)C)O3)cc1` (stereo unspecified): 10.3% (inactive); for `CC(C)C(c1nnnn1C1CCCCC1)N1CCN(C(=O)c2ccco2)CC1` (stereo unspecified): -1.28% (inactive). Consider `CN(C(=O)Nc1ccc(Cl)cc1)n1cnc2ccccc2c1=O`, for which the inhibition was -6.25% (inactive). Take `Cc1nn(CC(=O)NC2CCCCC2)c(=O)c2cccn12`: the inhibition was -10.9% (inactive).

Take `CCc1nc2c(OCCOc3ccccc3)cccn2c1N(C)C(=O)c1cccs1`: the inhibition was -22.5% (inactive). For `COc1ccc(CNC(=O)CN2C(=O)c3ccccc3S2(=O)=O)cc1`, the inhibition is 0.21% (inactive). On to `CCOC(=O)CN(C)S(=O)(=O)c1ccc(-c2cc(C(=O)OC)sc2C(F)(F)F)cc1`, for which the inhibition was 9.38% (inactive). On to `CCc1nnc(NC(=O)CCN(c2ccc(C)cc2)S(=O)(=O)c2ccccc2)s1`, for which the inhibition is 3.02% (inactive). As for `COc1ccc(C(=O)Nc2ccccc2C(=O)N/N=C/c2ccc(O)c(OC)c2)cc1`, the inhibition is 69.8% (active). Next, `CC(C)(C)c1ccc(Oc2ccc(N)cc2)cc1`: 82.3% (active). The same measure for `COc1ccc(CNC(=O)COC(=O)C2=Cc3ccccc3OC2)cc1`: -19.6% (inactive).

In the case of `CC[C@H]1CN2CCc3cc(OC)c(OC)cc3[C@@H]2C[C@@H]1C[C@H]1NCCc2cc(OC)c(OC)cc21`, the inhibition is 94.6% (active). With `Cc1cc(S(=O)(=O)NC2CCCC2)ccc1-n1cnnn1`, the inhibition was 2.04% (inactive). For `Cc1ccc(NC(=O)CCC(=O)N/N=C/c2ccco2)c(C)c1`, the inhibition was 16.4% (inactive). On to `O=C(COc1ccc(S(=O)(=O)NCCc2ccccc2)cc1)N1CCCC1`, for which the inhibition is 15.7% (inactive). Next, `O=C(NN=Cc1ccccc1O)NN=Cc1ccccc1O`: 64.5% (active); `O=C(CN1CCN(c2ncccn2)CC1)Nc1ccccc1C(F)(F)F`: 17.7% (inactive). As for `O=C(O)CCc1cccnc1`, the inhibition was -1.19% (inactive). `COc1ccc(NC2CCCN(C(=O)c3ccccc3-c3ncc[nH]3)C2)cc1` (stereo unspecified): the inhibition is -11.7% (inactive). Regarding `FC(F)(F)c1cc(C(F)(F)F)c2ccc(N3CCN(c4ccccc4)CC3)nc2n1`, the inhibition is 1.84% (inactive). For `CC(C)OC(=O)c1ccc(NCc2cc(O)ccc2O)cc1Cl`, the inhibition is -31.6% (inactive). As to `CCCC(NCC(=O)Nc1ccccc1C(=O)NC1CC1)c1ccccc1` (stereo unspecified), the inhibition was 4.81% (inactive).

In the case of `COc1ccc(OC)c(Nc2nc3ccccc3n3cnnc23)c1`, the inhibition was 9.44% (inactive).

Take `O=C(O)CCCn1cc(NC(=O)COc2cccc(Cl)c2)cn1`: the inhibition is 19.3% (inactive).

Consider `Cc1nc2c(ncn2-c2ccccc2)c(=O)n1NC(=O)CN1CCCC1`, for which the inhibition is 6.67% (inactive). Next, `Cc1nc2ccccc2n1CC(O)c1ccccc1` (stereo unspecified): -14% (inactive). On to `COc1ccc(C(=O)Nc2ccc(C3(C#N)CCCC3)cc2)cc1OC`, for which the inhibition was -41% (inactive). Consider `Clc1cccc(Cl)c1Cn1nnc(-c2cccs2)n1`, for which the inhibition was -55.9% (inactive). For the compound `O=C(CCNS(=O)(=O)c1ccccc1)NCCSc1ccc(Br)cc1`, the inhibition is -5.67% (inactive). Consider `COCc1cc(=O)n2[nH]c(C)c(-c3ccccc3)c2n1`, for which the inhibition is 3.15% (inactive).

`O=C(NC(Nc1nc2ccc([N+](=O)[O-])cc2s1)(C(F)(F)F)C(F)(F)F)c1ccccc1`: the inhibition was 76.7% (active). For the compound `O=C(Nc1cc(-c2ccccc2)nn1-c1ccccc1F)c1ccc([N+](=O)[O-])cc1`, the inhibition is -5.69% (inactive). Take `O=C1NC(=Nc2ccc(Cl)cc2)SC1Cc1cccc(Cl)c1Cl` (stereo unspecified): the inhibition is 11.5% (inactive). On to `CC1CCCCC1NC(=O)c1cc(=O)[nH]c2ccccc12` (stereo unspecified), for which the inhibition is 9.65% (inactive). The same measure for `O=C(O)c1ccccc1C(=O)NC1=NN(c2ccccc2)CC1`: 3.76% (inactive). For `CCN(CC(=O)Nc1c(F)cccc1F)C(=O)CN1c2cccc3cccc(c23)S1(=O)=O`, the inhibition is -23.2% (inactive). In the case of `COCc1ccc(C(=O)NC2CC(C)(C)Cc3c2cnn3-c2ccc(C)cc2)o1` (stereo unspecified), the inhibition is 16.3% (inactive). For `Clc1ccc(-c2nnc(-c3ccccc3)nc2N2CCSCC2)cc1`, the inhibition is 5.59% (inactive). `O=C(O)CCC(=O)Nc1ccc(OCC2CCCO2)cc1` (stereo unspecified): the inhibition was 4.7% (inactive).

On to `CCc1nc2ccc(C(=O)NC3CCN(Cc4ccccc4)CC3)cn2c1N(C)CCN1CCOCC1`, for which the inhibition was 14.3% (inactive).

Consider `COc1c(F)c(F)c(C(=O)O)c(Nc2ccccc2C)c1F`, for which the inhibition is 3.91% (inactive). Take `O=S(=O)(Cc1nnnn1-c1ccc(Br)cc1)c1ccc(F)cc1`: the inhibition is -7.02% (inactive). For `COc1ccccc1NS(=O)(=O)c1ccc(C)c(C(=O)NNC(=O)c2csc(N3CCOCC3)n2)c1`, the inhibition is -18.4% (inactive).

Take `O=C(Nc1cc(Br)ccc1F)c1nc[nH]c1C(=O)NCc1ccccc1`: the inhibition is 16.5% (inactive). The same measure for `CCn1ncc(CNC(=O)C2(C)CC2(Br)Br)c1C` (stereo unspecified): -0.54% (inactive); for `C=CCOC(=O)C1=C[C@@H](c2ccc3c(c2)OCO3)C[C@@H](OCCCCO)O1`: -13.9% (inactive). The same measure for `COc1cccc(OC)c1C(=O)OCC(=O)/C(C#N)=C(\C)N`: 7.58% (inactive); for `CN(c1ccc2nc3ccccc3c(=O)n2n1)C1CCCCC1`: 73.1% (active); for `O=C(Nc1ccon1)c1nc[nH]c1C(=O)NCc1ccccc1`: 63% (active). Turning to `Cc1ccc(/C=N/NC(=O)C(NC(=O)c2ccccc2)c2n[nH]c(=O)c3ccccc23)cc1` (stereo unspecified), the inhibition was -30.1% (inactive). For the compound `CNS(=O)(=O)c1ccc(N2CCCC2=O)c([N+](=O)[O-])c1`, the inhibition was 0.16% (inactive). Take `COC(=O)c1ccc(NC(=O)CSc2nc(N)c(NC(=O)c3ccc(Br)o3)c(=O)[nH]2)cc1`: the inhibition was 11.5% (inactive). With `CC(OC(=O)c1ccc(NS(=O)(=O)c2ccc3[nH]c(=O)[nH]c3c2)cc1)C(=O)Nc1cccc(Cl)c1Cl` (stereo unspecified), the inhibition was 4.52% (inactive). On to `O=C(CC(O)(C(F)(F)F)C(F)(F)F)Nc1ccc(Cl)c(Cl)c1`, for which the inhibition is 80% (active).

On to `CCn1c(NC(=O)c2nn(C)cc2Br)nc2ccccc21`, for which the inhibition was 9.26% (inactive).

For the compound `CC(C)[C@H](NC(=O)N1CC(=O)Nc2ccccc21)C(=O)N[C@@H](Cc1c[nH]c2ccccc12)C(=O)O`, the inhibition is 11.1% (inactive).

As to `Cn1c(CC(=O)Nc2ccc(F)cc2)nnc1SCC(=O)NC1CCCCC1`, the inhibition is -3.83% (inactive). The same measure for `C=CCN(c1ccc(Cl)cc1)S(=O)(=O)c1cccc(C(=O)OCC(=O)N(C)C)c1`: 16.1% (inactive).

`COc1cccc(/C=C(/CC(=O)Nc2ccc(N3CCOCC3)cc2)c2nc3ccccc3s2)c1`: the inhibition is 7.57% (inactive). Next, `Cc1c(CN2CCC(CO)(CCOc3ccccc3)CC2)[nH]c2ccc(Cl)cc12`: -36.5% (inactive); `CC1(C)CC(=O)C=C(c2ccc(Cl)c(C(F)(F)F)c2)C1`: -9.95% (inactive); `C=CC[C@@H](CC(=O)NCCO)C(=O)N[C@H](C)COC(=O)[C@@H](CC=C)CC(=O)OC(C)(C)C`: 0.5% (inactive). Take `Cc1ccccc1/C=C\c1nc(O)c([N+](=O)[O-])c(=O)[nH]1`: the inhibition is 2.28% (inactive). In the case of `CCc1nc2ccc(C(=O)NCc3ccc(OC)cc3)cn2c1N(CC)Cc1cccc(Br)c1`, the inhibition was 0.61% (inactive).

Source of the values: PubChem BioAssay AID588352 (The Scripps Research Institute Molecular Screening Center, 2011).
